7 molecules from PubChem BioAssay (NCI) can be followed below.

Holding throughout (assay): NCI-60 one-dose screen, 48 h (100 = growth as untreated, 0 = no growth, -100 = all killed)
What all share (conditions): 10 µM unless noted

Assay [1] has as its system SK-MEL-2 melanoma.
The test system of assay [2] is EKVX NSCLC.
Assay [3] relates to SN12C renal.
Assay [4] relates to UO-31 renal.
The test system of assay [5] is TK-10 renal.
The test system of assay [6] is ACHN renal.
Assay [7] deals with CAKI-1 renal.
The test system of assay [8] is A498 renal.
Assay [9] concerns CCRF-CEM leukemia.
The subject of assay [10] is MOLT-4 leukemia.
The test system of assay [11] is SR leukemia.
Assay [12] has as its system RPMI-8226 leukemia.
Assay [13] relates to OVCAR-8 ovarian.
The subject of assay [14] is OVCAR-5 ovarian.
Assay [15] concerns OVCAR-4 ovarian.
Assay [16] deals with SK-OV-3 ovarian.
Assay [17] deals with IGROV1 ovarian.
Assay [18] deals with OVCAR-3 ovarian.
Assay [19] concerns HS 578T breast.
Assay [20] concerns NCI/ADR-RES ovarian.

The panel holds about 83,000 compounds, 20% with a hit somewhere; the sample as a whole holds those more often.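 96-well plates, one dose, 48 hours. Percent growth reported; active if below 10.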 Values without a mark were called inactive. Activity calls are given as the source filed them.

Take `O=C(CSc1nc(-c2ccccc2)cn1-c1ccc(Cl)cc1)c1ccc([N+](=O)[O-])cc1`: the growth is 86.9% in [1]; 92.7% in assay [2]; 86.5% in assay [3]; 59.7% in assay [4]; 96.4% in [5]; 95.1% in assay [6]. The growth in [7] is 89%; in assay [8] it was 74.6%; in [9], 83.2%; in [10], 68.4%; in assay [11], 72.2%; in assay [12], 80.4%. Also, the growth in assay [13] was 94.1%; in assay [14], 95.4%; in assay [15], 92.8%; in assay [16], 96.6%; in assay [17] it was 96.5%; in assay [18] it was 78.8%. Further, the growth is 62.8% in assay [19] and 91.2% in assay [20].

With `Cc1ccc2c(n1)C[C@H](C(C)(C)O)CC[C@H]2C`, the growth in assay [1] was 99.9%; in [2], 92.4%; in [3], 98.4%; in assay [4], 90.6%; in assay [5] it was 97.5%; in [6] it was 102%. Also, the growth in assay [7] is 92.8%; in assay [8] it was 98.1%; in assay [9], 106%; in assay [10], 103%; in [11] it was 107%; in [12], 110%. Moreover, the growth in assay [13] was 101%; in [14], 94.7%; in assay [15], 99.6%; in assay [16], 99.1%; in assay [17], 104%; in [18] it was 113%. Also, the growth in [19] was 111%; in [20], 104%.

Consider `COc1ccc(C(=O)/C=C/c2ccc(C)cc2)cc1S(N)(=O)=O`, for which the growth was 87.1% in assay [1]; 81% in [2]; 6.38% (active) in assay [3]; 37.4% in assay [4]; 73.1% in assay [5]; 55.8% in [6]. For the same molecule, the growth in [7] was 73.6%; in assay [8], 82.7%; in assay [9], 23.7%; in assay [10], 15.9%; in assay [11] it was 5.31% (active); in [12] it was 35.8%. For the same molecule, the growth in [13] is 29.3%; in assay [14], 77%; in [15] it was 84.1%; in assay [16], 114%; in [17] it was 28%; in assay [18], 39.2%. Besides, the growth was 84.9% in assay [19] and 51.7% in [20].

With `COc1cc2cc(Oc3ccc(NC(=O)Nc4ccc(F)c(C(F)(F)F)c4)cc3)c(C)nc2cc1OCCN1CCCCC1`, the growth in assay [1] was 102%; in [2] it was 57.6%; in [3] it was 91.7%; in [4] it was 75.3%; in [5] it was 118%; in [6], 84.1%. Besides, the growth in [7] is -85% (active); in assay [8], 84.7%; in [9] it was 2.51% (active); in [10], -14.5% (active); in assay [11], -46.1% (active); in [12], -25.8% (active). The growth in [13] is -55.5% (active); in [14], 127%; in assay [15], 0.714% (active); in [16] it was 115%; in [17], 34.7%; in assay [18] it was -92.5% (active). Moreover, the growth is 102% in assay [19] and 74.7% in assay [20].

Take `O=C(/C=C/c1ccc(Cl)cc1)c1ccc(Nc2ccnc3cc(Cl)ccc23)cc1`: the growth was 54% in assay [1]; 136% in [2]; 97.1% in assay [3]; 65% in assay [4]; 111% in assay [5]; 109% in assay [6]. Moreover, the growth in assay [7] is 76.3%; in assay [8], 108%; in [9], 3.01% (active); in assay [10], 43.4%; in assay [11], -17% (active); in [12], -41.9% (active). The growth in [13] is 85.2%; in [14], 84.6%; in [15], 94.7%; in assay [16], 112%; in assay [17] it was 57%; in assay [18], 86.5%. For the same molecule, the results for the growth in [19] and in [20] were 102% and 83.5%, respectively.

As to `C#CCOc1ccc(C2=NN(CCCC)C3N=C(Cl)c4ncn(CCCC)c4N23)cc1OCC#C` (stereo not given), the growth in assay [1] is 101%; in assay [2], 85.2%; in assay [3], 91.4%; in assay [4], 62.5%; in assay [5] it was 97.8%; in assay [6], 87.4%. The growth in [7] is 74.3%; in assay [8], 73%; in assay [9], 78.2%; in assay [10] it was 65.3%; in assay [11] it was 79.1%; in assay [12], 85.2%. Besides, the growth in assay [13] was 85.9%; in assay [14], 93.6%; in [15], 86.2%; in assay [16] it was 92.3%; in assay [17], 99.2%; in assay [18] it was 97.2%. The growth in assay [19] is 80.6%; in assay [20], 83%.

For the molecule `O=c1c(/C=C/c2c(O)ccc3ccccc23)nnc2sc(-c3cccc([N+](=O)[O-])c3)nn12`, the growth is 79.2% in assay [1]; 54.4% in [2]; 45.9% in assay [3]; 20.1% in [4]; 83.1% in [5]; 31.7% in assay [6]. Moreover, the growth in [7] is 24.9%; in assay [8], 50.5%; in assay [9] it was 18.6%; in [10], 25.9%; in assay [11] it was 28.3%; in assay [12], 57.3%. Further, the growth in assay [13] is 22.4%; in [14] it was 82.1%; in assay [15] it was 25.5%; in assay [16], 46%; in assay [17], 43.1%; in assay [18] it was 15.2%. The growth in assay [19] is 68.3%; in [20], 29.4%.
